eIF4H FP inh: inhibitors of RNA binding by human eIF4H | eIF4H fluorescence polarization binding assay | inhibition, % at 35 µM | 290,000 compounds, 0.94% hits;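 note: calls also rest on retests at 20 µM and on dose response follow-up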
MLLE-PAM2 inh: inhibitors of microRNA-mediated deadenylation, human PABP1 MLLE binding. 360,000 compounds, 0.36% hits. inhibition, % at 20 µM. P11940. GST-MLLE / FITC-PAM2 fluorescence polarization; in the data active = inhibition above about 35%, passing the limit was not always enough;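 note: plate controls were DMSO wells with GST-MLLE for no effect and wells lacking GST-MLLE protein for full effect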
eIF4E 4G PPI: eIF4E/eIF4G interaction inhibition in translation initiation | P63073+Q04637 | TR-FRET eIF4E-eIF4GI(517-606) binding, 2 h | inhibition, % at 21.7 µM | 220,000 compounds, 0.37% hits | AID 782;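 active = inhibition above about 30%, limit read from the data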;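 note: 0% = full FRET control wells and 100% = background wells lacking eIF4GI fragment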
PABP FP inh: PABP-poly(A) binding inhibition; PABP-poly(A) RNA binding, fluorescence polarization; calls only at 35 µM; 290,000 compounds, 1% hits; AID 2014;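 note: calls also rest on retests at 20 µM and on dose response follow-up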
EBV gp42 block: EBV gp42 inhibition; 220,000 compounds, 0.42% hits; Q1HVG2; Fluorescence polarization binding assay, mP read-out; inhibition, % (tested at 21.74 µM); in the data active = inhibition above about 50%
* = called active by the depositor; i = inactive; ? = inconclusive; · = no result shown; + = active, no number; [ ] = dose if it differs, or a comment. Rows were chosen to be rich in hits. Some 1.7% of all compounds tested hit in one or more screens of this group. Unless noted, the rule behind the calls is not given here.

SMILES	eIF4H FP inh	MLLE-PAM2 inh	eIF4E 4G PPI	PABP FP inh	EBV gp42 block
COc1c(Cl)cc(-c2noc(C)c2C(=O)NC(C)C)cc1Cl	4	9	42*	i	-9
CCOC(=O)c1cc2sc(C)cc2n1CCCN1C(=O)c2ccccc2C1=O	-9	18	3	i	-1
Cc1cc(=O)oc2c(CN3CCCC3)c(O)c(Cl)cc12	61	12	·	i	·
Cc1cc(C(=O)COc2cccnc2[N+](=O)[O-])c(C)n1Cc1cccs1	106*	13	0	i	9
Cc1ccc([N+](=O)[O-])cc1-c1ccc2cccc(C)c2n1	4	-1	71*[fluorescence artefact?]	i	-15
CNC(=O)c1[nH]cnc1C(=O)Nc1ccc(OC)cc1	-4	-2	2	i	-15
COCCOC(=O)c1c(N)n(CCCN2CCOCC2)c2nc3ccccc3nc12	2	11	92*	i	-6
CC(C)Nc1nc(NC(C)C)nc(Oc2ccc(=O)n(C)n2)n1	-5	0	-1	i	-11
Cc1ccc(-c2nc3s/c(=C\c4ccco4)c(=O)n3n2)cc1	82*	-33	0	+	-32
CC(=O)Nc1ccc2ccccc2c1	-3	0	5	i	0
CC1CCc2c(sc3nc(CN4CCOCC4)nc(NS(=O)(=O)c4cccc([N+](=O)[O-])c4)c23)C1 (configuration not stated)	1	-8	6	i	59*
CN1C(=O)/C(=C2/C=CC=CN2C)OC1=S	-8	40*	-1	i	-17
Cc1cc(C(=O)O)ccc1-c1ccc(/C=C2\NC(=O)N(Cc3ccc(F)cc3)C2=O)o1	81*	-4	5	+	5
COC(=O)C[C@H]1C[C@H]2c3cc(NC(=O)Nc4ccc(F)cc4)ccc3O[C@H]2[C@@H](CO)O1	·	8	·	·	·
CN(Cc1ccccc1)S(=O)(=O)c1ccc(NC(=O)c2ccccc2C(=O)O)cc1	·	-1	·	·	·
O=C(Cc1cccs1)Nc1nnc(Cc2ccccc2)s1	61	9	17	i	28
CCOC(=O)c1sc(NC(=S)NC(=O)c2ccc(OC)cc2)nc1C	-6	15	·	i	·
Cc1oc2c(cc(NS(=O)(=O)c3ccc(C(C)C)cc3)c3ccccc32)c1C(=O)O	66*	126	·	+	·
C[C@@]12C(=O)N(c3ccc(C(F)(F)F)cc3)C(=O)N1[C@@H]1c3ccccc3OC[C@@H]1[C@H]2c1ccccc1	-4	-9	·	i	·
O=c1oc2cc([N+](=O)[O-])ccc2nc1/C=C(O)/C=C/c1ccccc1	72*	·	3	i	-36
O=C(O)c1ccc2c(=O)n3c(nc2c1)/C(=C/c1ccc(Cl)c(Cl)c1)CC3	2	-5	·	i	·
Cc1cc[n+](-c2[nH]c(=O)sc2/C=N/N=C(\[O-])c2ccncc2)cc1C	30	29	·	i	·
CC(C)N1CC=C2C(C#N)=C(N)C(C#N)(C#N)C(c3ccccc3)C2C1 (configuration not stated)	?	142	2	?	72*
NC(=O)c1nsc(C(=O)N(Cc2ccc(F)cc2)C(C(=O)NCC2CCCO2)c2ccc(O)cc2)c1N (configuration not stated)	-2	-5	·	i	·
O=C(Cn1nnc(-c2ccccc2)n1)NNC(=O)c1ccco1	3	-14	4	i	-23
SMILES	eIF4H FP inh	MLLE-PAM2 inh	eIF4E 4G PPI	PABP FP inh	EBV gp42 block
CC(/C=N/n1c(-c2cc(C)[nH]n2)n[nH]c1=S)=C\c1ccco1	81	-9	8	i	-11
COc1cc(NC(=O)CN2CCN(C(=O)c3ccco3)CC2)c(C)cc1[N+](=O)[O-]	·	3	·	·	·
CCOC(=O)c1nnn(-c2nonc2N)c1COc1ccccc1	31	-11	1	+	-6
Clc1ccccc1C1=CC(c2ccco2)n2ncnc2N1 (configuration not stated)	-9	87	-3	i	13
Cc1ccc(C)c(NC(=S)NNC(=O)c2csc(C(C)C)c2)c1	13*	39*	5	+	-11
CN1CCCc2cc3c(C(F)(F)F)cc(=O)oc3nc21	?	135	3	?	132*
O=C(CCSCCC(=O)NCC1CCCO1)NCC1CCCO1 (configuration not stated)	-12	31	1	i	-14
CC(=O)N(c1nc(CCl)cs1)c1ccc(C)cc1C	-4	7	1	i	-14
O=C(O)CCC(C(=O)O)n1c(O)c(C2=c3ccccc3=NC2=O)sc1=S (configuration not stated)	-3	40*	-8	i	-10
CC(C)NC(=O)N(C)C[C@H]1Oc2ccc(NC(=O)C3CC3)cc2C(=O)N([C@H](C)CO)C[C@@H]1C	·	-1	·	·	·
O=C1/C(=C/c2ccco2)Cc2ccccc21	80*	-1	2	+	3
CCOc1ccccc1N1Cc2cc(C)c(C)cc2C1	3	-21	4	i	-11
COC(=O)CCCC1=CC2=CC(=O)C(C)(OC(=O)c3cccs3)C(=O)C2=CN1CCN1CCOCC1 (configuration not stated)	115	23	3	+	-4
COC(=O)C1=C(C)N(Cc2ccccc2)C(=NCc2ccc(OC)cc2)N[C@H]1c1cccc(F)c1	1	-115	·	+	·
O=C1/C(=C/c2ccc(Br)cc2)Oc2cc(O)ccc21	61	-46	·	+	·
COc1ccc(/C(C)=N\NC(=O)CSc2nnc(C)s2)cc1	-8	48*	-2	i	-10
O=C(CCCCl)Oc1ccc2cc(-c3ccc4ccccc4n3)c(=O)oc2c1	52*	16	0	i	-23
CC1CCCCC1NC(=O)c1cc(S(=O)(=O)N2CCOCC2)ccc1Cl (configuration not stated)	·	-9	·	·	·
COc1cccc(OC)c1C(=O)OCCCOC(=O)c1c(OC)cccc1OC	-8	-21	·	i	·
Cc1cc(C(=O)CSc2n[nH]c(N)n2)c(C)n1-c1ccc(F)cc1	76*	-8	8	+	-13
C[C@@H](CSc1ccccc1)CN1CC[C@H](C(C)(C)C)CCC1=O	3	-3	·	i	·
Cc1ccc(-c2ccnc3nc(-n4cccc4)nn23)o1	56*	2	0	+	8
CC1(OC(=O)CCc2ccccc2)C(=O)C=C2C=C(c3ccc(C#N)cc3)N(C3CC3)C=C2C1=O (configuration not stated)	65	-21	-4	+	-8
Cc1ccc(N(C(C)C(=O)Nc2ccc(S(=O)(=O)N3CCOCC3)cc2)S(C)(=O)=O)cc1 (configuration not stated)	?	9	8	+	-17
O=C1C(=C2CCCCC2)SC(=S)N1Cc1ccco1	4	21	4	i	-16
CCCCCCC1NC(C(=O)O)CS1 (configuration not stated)	-2	38*	·	i	0
COCCCN(C(=O)c1cc(-c2ccco2)nc2ccccc12)c1c(N)n(Cc2ccccc2)c(=O)[nH]c1=O	·	7	·	·	·
CC(C)N1CCc2c(sc(NC(=O)c3ccc(S(=O)(=O)N4CCOCC4)cc3)c2C#N)C1	78*	-58	-4	+	-68
O=C(CSc1nc2ccccc2c(=O)n1Cc1ccccc1)Nc1ccc(Br)cc1C(=O)O	-14	-41	·	i	·
